aSyn UTR act = Activators via SNCA 5'UTR binding, MLPCN. 300,000 compounds, 7.1% hits. activity score, % (tested at 7.5 µM), hits read low. alpha-synuclein 5'UTR reporter, activators screen; in the data active = activity score below about -60%
Each line names hits and unclear results; the compound was inactive in the other large screens. The list is a sample of the results.

CSc1ccc(C2c3[nH]c4ccccc4c3CCN2C(=O)c2ccnn2C)cc1 (stereo unspecified)	aSyn UTR act -166
C(=N\Nc1nncc2ccccc12)/c1ccccn1	none
CN(C)S(=O)(=O)c1cccc(-c2nnc(-c3ccccc3)o2)c1	aSyn UTR act -113
O=C1c2ccccc2C(=O)C1c1ccccn1	aSyn UTR act -105
Oc1ccc(/C=N/Nc2cccc3cccnc23)c(O)c1	aSyn UTR act -405
C=CCNC(=O)c1sc(-c2ccccc2)nc1C	aSyn UTR act -67.0
O=C(CC1Nc2ccccc2NC1=O)Nc1ccc2c(c1)OCO2 (stereo unspecified)	aSyn UTR act -108.4
CCCC(=O)Nc1ccc2nn(-c3ccc(OC)cc3)nc2c1	aSyn UTR act -121
O=[N+]([O-])c1cccc2ccc(/C=C/c3ccc(Cl)cc3)nc12	aSyn UTR act -149.3
Cc1ccc(S(=O)(=O)CC(=O)c2ccc3c(c2)OCCO3)cc1	aSyn UTR act -70
Cc1ccc(NC(=S)Nc2ccc(OC(F)F)c(Cl)c2)cc1F	aSyn UTR act -105
Cc1ccc(C(=O)N/N=C/c2cccc(OC(=O)/C=C/c3ccco3)c2)cn1	aSyn UTR act -100
Cc1ccc(N=Nc2ccc(O)c(/C=N\NC(=O)c3ccc(N)cc3)c2)cc1C	none
c1ccc(Nc2nc(NCc3ccco3)c3ccccc3n2)cc1	aSyn UTR act -66.8
CNc1ccccc1C(=O)OCC(=O)c1ccccc1	aSyn UTR act -70.9
CC(C(Sc1ccccc1N)c1ccccc1)[N+](=O)[O-] (stereo unspecified)	aSyn UTR act -82.8
Cc1cccc(/C(N)=N/OC(=O)CCC2CCCCC2)c1	aSyn UTR act -109
CCOC(=O)c1ccc(CSc2nnc(-c3ccncc3)n2N)cc1	aSyn UTR act -63
FC(F)(F)c1nnc2c(Sc3ccccc3)nc3ccccc3n12	aSyn UTR act -102.7
COc1ccccc1C(=O)CSc1ccccn1	aSyn UTR act -95.2
Cc1ccc(-c2nc3sc4c(c3c(=O)n2N)CCCC4)cc1	aSyn UTR act -107
COc1cccc(C(=O)Nc2ccccc2)c1	aSyn UTR act -122
O=C(/C=C/c1c(F)cccc1Cl)Nc1ncccn1	aSyn UTR act -228.3
CCN(CC(=O)NCc1ccc(F)cc1)C(=O)/C=C/c1ccc(S(=O)(=O)N(CC)CC)cc1	aSyn UTR act -79.0
Cc1nc(COC(=O)c2c(C)nn(-c3ccccc3)c2C)cs1	aSyn UTR act -104
COc1ccccc1C(=O)Nc1ccc2c(c1)nc(CCNC(=O)c1ccco1)n2C	aSyn UTR act -294.7
COc1ccc(-c2ncc(CN3CCN(CCC(C)C)C(CCO)C3)cn2)cc1 (stereo unspecified)	aSyn UTR act -111.3
CCc1c(C)sc(NC(=O)c2cc(C)on2)c1C#N	aSyn UTR act -103
CCOC(=O)c1c(NC(=O)c2cc(C)oc2C)sc(C(=O)Nc2ccc(Cl)cc2)c1C	aSyn UTR act -102
CN(C)CCN(C(=O)c1ccc(Br)s1)c1nc2cc3c(cc2s1)OCCO3	aSyn UTR act -71.5
O=C(/C=C1\SC(=O)N(CC(=O)Nc2ccc(F)cc2)C1=O)Nc1ccc(Cl)cc1	aSyn UTR act -196
CCN(CC)S(=O)(=O)c1cc(C(=O)Oc2cccc(-c3cnc4ccccc4n3)c2)ccc1OC	aSyn UTR act -171.0
C=CCn1c(C)cc(C(=O)COc2nncc3ccccc23)c1C	aSyn UTR act -122.6
CCC(=O)C1CCCN(C(=O)CCc2nnc(-c3ccc(C(C)=O)s3)o2)C1 (stereo unspecified)	aSyn UTR act -88
Cc1oc2cc(O)ccc2c(=O)c1-c1cnn(-c2ccccc2)c1	aSyn UTR act -77
O=C(Nc1ccccc1F)c1ccc(Cn2cc(Cl)cn2)cc1	aSyn UTR act -84.2
CCC(C)NC(=S)Nc1ccc2nc(N3CCN(CC)CC3)cc(C)c2c1 (stereo unspecified)	aSyn UTR act -95
c1ccc(-c2csc(-c3ccncc3)n2)cc1	aSyn UTR act -74
CC(C)c1ccc(OCc2ccc(C(=O)NN3CCN(C)CC3)o2)cc1	aSyn UTR act -134.4
COc1cccc(NC(=O)c2ccc3c(c2)N(C)CCS3)c1	aSyn UTR act -117
CCOC(=O)C(=O)N(Nc1ccc(C)cc1)c1ccc(C)cc1	aSyn UTR act -177.7
N/C(=N\OC(=O)c1ccccc1Cl)c1cccc([N+](=O)[O-])c1	aSyn UTR act -67
Cc1cc(C)c2cc(C(=O)Nc3ccccc3)[nH]c2c1	aSyn UTR act -81
CC(CC(=O)Nc1ccc2c(c1)OCCO2)c1ccccc1 (stereo unspecified)	aSyn UTR act -161
Cc1c(/C=C/C(=O)c2ccc(Cl)s2)cnn1C	aSyn UTR act -163
CN(C)/C=N/C(=S)Nc1ccc(Br)cc1F	aSyn UTR act -108
CN(C)c1ccc(C(=O)/C=C/c2ccccc2)cc1	aSyn UTR act -158.8
COc1cc(/C=C(\C#N)c2nc3ccccc3[nH]2)ccc1Oc1ccc([N+](=O)[O-])cn1	aSyn UTR act -104
COC(=O)Nc1nnc(-c2ccc(OC)cc2)s1	aSyn UTR act -76
CC(=O)NCCNC(=O)c1ccc(CSc2ccc(Cl)cc2)cc1	aSyn UTR act -132
Cc1ccc(NC(=O)c2ccc(CSc3nnc(-c4ccncc4)n3C)cc2)cc1	aSyn UTR act -108
Cc1occc1C(=O)N/N=C/c1ccccc1[N+](=O)[O-]	aSyn UTR act -121
COc1ccc(-c2c3c(nc4sc(C(=O)Nc5ccccc5)c(N)c24)CCC3)cc1	aSyn UTR act -128.1
O=C(Nc1nc2cc3c(cc2s1)OCO3)C1=COCCO1	none
COc1ccc(CC(=O)c2ccc(OC3OC(CO)C(O)C(O)C3O)cc2O)cc1 (stereo unspecified)	aSyn UTR act -69
O=C(Nc1cccc(C(=O)O)c1)/C(=C\c1ccc2c(c1)OCO2)NC(=O)c1ccc(Br)o1	aSyn UTR act -68
O=C(Nc1ccccc1)Nc1nnc(-c2ccccc2)s1	aSyn UTR act -162
Cc1cc(N2CCN(c3ccccc3F)CC2)nc2cc(O)ccc12	aSyn UTR act -64
O=C1CN(c2ccccc2)C(=S)N1C(=O)c1ccccc1	aSyn UTR act -153.6
O=C(NCCc1ccccc1)c1ccncc1	aSyn UTR act -146
CCCOc1ccc(-c2cnc(N)s2)cc1	aSyn UTR act -158
COc1ccc(-c2nnc(SCc3ccccc3F)o2)cc1	aSyn UTR act -163
CN(C)/C=N/c1ncc(C(=O)c2ccccc2)s1	aSyn UTR act -160.3
O=C(/C=C/c1ccco1)Nc1ccc2nn(-c3ccccc3)nc2c1	aSyn UTR act -209
CC(=O)c1cccc(NC(=S)NC(=O)c2cccc(Cl)c2)c1	aSyn UTR act -160
O=C(Nc1ccc(-c2nc3cc(Cl)ccc3o2)cc1)C1CCCO1 (stereo unspecified)	aSyn UTR act -81
Nc1c(C(=O)c2cccs2)oc2ccccc12	aSyn UTR act -99
CS(=O)(=O)c1nc(S(=O)(=O)c2ccc(Cl)cc2)c(N2CCOCC2)s1	aSyn UTR act -75
O=C(COC(=O)CCc1nc2ccccc2s1)Nc1nc(-c2ccccc2)cs1	aSyn UTR act -84.2
C/C(=N\NC(=O)c1cccs1)c1ccc2ccccc2c1	aSyn UTR act -92
COCCn1c(C)cc(C(=O)CSc2nc3ccccc3c(=O)[nH]2)c1C	aSyn UTR act -152.3
Fc1ccc(-c2ncc3ccccn23)cc1	aSyn UTR act -101
COc1ccc(/C=N/N=C(\N)c2nonc2N)cc1OC	aSyn UTR act -93
CCOc1ccccc1NC(=S)/C(=C(\[O-])c1ccc2c(c1)OCCO2)[n+]1ccc(CC)cc1	aSyn UTR act -64
CCC(C)(C)NC(=O)/C=C/c1cnc2ccccc2n1	aSyn UTR act -122
c1ccc(Nc2ncnc3c2oc2ccccc23)cc1	aSyn UTR act -139.1
C/C(=N\NC(=O)c1cc(-c2cccs2)nc2ccccc12)c1ccccn1	none
Cc1ccc(Nc2nc(Nc3ccc(C)cc3)nc(SC3=NCCS3)n2)cc1	aSyn UTR act -94.6
COc1ccc(NC(=O)c2ccc(OC(F)F)cc2)cc1Cl	aSyn UTR act -167
O=C(Cc1cccs1)Nc1nnc(-c2ccc(F)cc2)s1	aSyn UTR act -76
CCOC(=O)Nc1ccc(C(=O)/C=C/c2ccccc2)cc1	aSyn UTR act -69

Compound activity: PubChem BioAssay, Broad Institute
